mIDH1 inhibitor: human IDH1 R132H inhibition | O75874 | IDH1-R132H enzyme, NADPH consumption, diaphorase/resazurin fluorescence | Potency, µM (titrated, usually from 76.6 µM), inactives show at the top dose activity change, negative = inhibition, actives largely listed as inhibitors | 0.093% of 390,000 active | AID 602179; further: on the % scale 0 is the no-effect control and ±100 the full control effect; nearly all actives have a fitted effect of over 65% in size
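IDH1-R132H (0.5 ug/mL) preincubated 30 min with compound, then NADPH (0.016 mM) and alpha-KG (2 mM) added; 80 min at RT, pH 7.5. Remaining NADPH coupled via diaphorase/resazurin to fluorescence (540/590 nm); concentration-response curves normalized to no-enzyme control.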
Apoferritin bind: candidate novel general anesthetic via apoferritin binding. P02791. apoferritin/1-aminoanthracene competitive binding, fluorescence. Potency, µM (highest dose often 77.5 µM), inactives show top-dose activity change, negative = displacement, hits mostly inhibitors. 0.074% of 350,000 active. AID 485281; further: on the % scale 0 is the no-effect control and ±100 the full control effect; nearly all actives have a fitted effect of over 20% in size
Target sequence (P02791 2-175 limits assumed): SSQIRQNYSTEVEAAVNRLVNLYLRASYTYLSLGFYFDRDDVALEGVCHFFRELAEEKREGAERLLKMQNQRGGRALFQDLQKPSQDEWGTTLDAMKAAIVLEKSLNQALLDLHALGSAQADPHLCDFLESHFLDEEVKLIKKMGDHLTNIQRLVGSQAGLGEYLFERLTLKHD
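Probe: 1-aminoanthracene (50% saturated, PBS). Protein: horse-spleen apoferritin, 10 uM. Incubation: 10 min, room temperature. Detection: 380 nm excitation, 535 nm emission. Analysis: normalized response, four-parameter Hill.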
TrxR1 substrate: substrates of rat thioredoxin reductase 1 | 0.01% of 390,000 active | Potency, µM (top dose mostly 114 µM), for inactives: at the highest dose activity change, negative = substrate turnover | O89049 | purified TrxR1 substrate turnover, NADPH consumption readout; further: on the % scale 0 is the no-effect control and ±100 the full control effect; nearly all actives have a fitted effect of over 50% in size
Target sequence (O89049 whole entry, looked up): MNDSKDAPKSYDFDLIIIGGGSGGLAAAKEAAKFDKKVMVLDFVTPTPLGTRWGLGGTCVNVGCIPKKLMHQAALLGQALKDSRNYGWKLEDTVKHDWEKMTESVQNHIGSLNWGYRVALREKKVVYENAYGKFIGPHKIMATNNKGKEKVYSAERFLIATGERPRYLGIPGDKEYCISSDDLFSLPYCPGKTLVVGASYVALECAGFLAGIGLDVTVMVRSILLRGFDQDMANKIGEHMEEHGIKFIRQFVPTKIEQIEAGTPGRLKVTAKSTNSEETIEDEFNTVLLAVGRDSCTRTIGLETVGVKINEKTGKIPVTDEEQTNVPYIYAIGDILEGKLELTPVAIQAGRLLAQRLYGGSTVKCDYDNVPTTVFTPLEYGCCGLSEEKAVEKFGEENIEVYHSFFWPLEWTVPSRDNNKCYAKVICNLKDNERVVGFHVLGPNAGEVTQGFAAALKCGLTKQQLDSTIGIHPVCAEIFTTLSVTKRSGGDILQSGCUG
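Rat TrxR1, dispensed at 90 nM, was prereduced with 400 uM NADPH (final) for 5 min at ~22 deg C, then incubated with compound 15 min before 400 uM selenite. A first-read NADPH fluorescence drop versus no-compound background flagged substrates.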
GRP78 ERSR act: ER stress response induction in glioma. 0.02% of 420,000 active. U87-MG GRP78 promoter luciferase reporter, 16 h. Potency, µM, for the others: top-dose activation, usual class: activators; further: series mostly up to about 76 µM; % of control where 0% means no effect; nearly all actives have a fitted effect of over 35% in size
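Stably transfected U87-MG glioma cells carrying a GRP78-based luciferase sensor; 16 h compound incubation. Luminescence end-point read 10 min after Bright-Glo addition at room temperature.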
ALOX12 inh: blocks human arachidonate 12S-lipoxygenase; Potency, µM (series often up to 108 µM), inactives show at the highest dose activity change, negative = inhibition, usual class: inhibitors; purified 12hLO, xylenol orange hydroperoxide absorbance; AID 1671190; 1.1% of 580,000 active; further: on the % scale 0 is the no-effect control and ±100 the full control effect
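Hydroperoxide product was detected by ferrous iron/xylenol orange as the 573 to 405 nm absorbance ratio. Arachidonic acid at 40 uM (final) was turned over for 30 min at room temperature by 150 nM human 12hLO, pH 7.0 Hepes buffer, after 15 min compound preincubation.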
TrxR1 inh: inhibitors of rat thioredoxin reductase 1. O89049. 1% of 390,000 active. Potency, µM (doses to about 114 µM), inactives show at the top dose activity change, negative = inhibition, usual class: inhibitors. recombinant rTrxR1, NADPH fluorescence consumption, selenite substrate; further: on the % scale 0 is the no-effect control and ±100 the full control effect; nearly all actives have a fitted effect of over 65% in size
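Rat TrxR1 (90 nM in the dispensed reagent) was pre-reduced with 400 uM NADPH for 5 min at room temperature, then incubated with compound for 15 min. After 400 uM selenite was added, NADPH fluorescence (Ex 340/Em 450 nm) was followed for 8 min.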
An asterisk follows results filed as active; i = inactive; ? = inconclusive; / = no result given; [ ] = remark or other dose. This is a sample that favours compounds with a hit; in the whole collection about 1.7% have one here. The call rests on the fitted dose curve; in most records, active means well fitted curve in the direction sought with a large enough effect; inconclusive means small, poorly fitted or top-dose-only effect, or another doubt; inactive means no such curve, though single readings can be large; an effect the other way counts as inactive or inconclusive. Potency means the concentration at half of the fitted maximal effect.

SMILES	mIDH1 inhibitor	Apoferritin bind	TrxR1 substrate	GRP78 ERSR act	ALOX12 inh	TrxR1 inh
CC(C)C1NC2(C(=O)c3ccccc3C2=O)C2C(=O)N(c3ccc(F)cc3)C(=O)C12 (centres undefined)	2.6%	-10.0%	5.2%	-3.0%	0.0%	44.7µM*
CC(C)C1Oc2ccccc2N(CC(=O)N(Cc2ccccn2)CC2CCCO2)C1=O (centres undefined)	-0.2%	-11.8%	-0.3%	-7.7%	-14.6%	18.9%
CCOC(=O)CSc1cc(C)c(C#N)c2nc3ccccc3n12	-2.0%	-0.3%	9.1%[57.1 µM]	-2.1%	?	1.12µM*
O=C(Cc1coc(-c2ccccc2)n1)NC1CCCCCC1	/	/	/	/	5.5%	/
CN1CCN([C@@H]2[C@H](O)[C@H](CO)O[C@@H]2CN(Cc2ccc(Cl)cc2)Cc2cccc(Cl)c2)CC1	/	/	/	/	14.1µM*	/
O=S1(=O)C=C(Sc2nnc(-c3ccccc3)o2)c2ccccc21	-2.0%	?	6.7%	-15.2%	/	0.398µM*
CC(=O)/C=C\c1cn(-c2ncc(C(F)(F)F)cc2Cl)c2ccccc12	5.7%	-13.2%	-11.2%	-6.2%	?	5.6%[57.1 µM]
Cc1onc(-c2cnn(C)c2NCc2ccc(C#N)cc2)c1C(=O)NCc1ccccc1	/	/	/	/	14.3%[176 µM]	/
CCOC(=O)c1[nH]c(=S)n(-c2ccccc2)c1C(=O)OCC	13.2%	/	/	-0.9%	7.08µM*	/
O=c1[nH]nc2n1CCC(NS(=O)(=O)c1cccc3cccnc13)CC2 (centres undefined)	/	/	/	/	3.3%	/
CCCNC(=O)N[C@@H]1CCC[C@@H](C(=O)NCCOC)CC(=O)N(C)C1	/	/	/	/	25.1µM*	/
Cc1cc(C)c2c(=O)cc(C(=O)NCc3ccc4c(c3)OCO4)oc2c1	/	/	/	/	-35.5%	/
O=C(CN1C(=O)c2ccccc2S1(=O)=O)NCCSCc1c(F)cccc1Cl	3.6%	?	-4.8%	3.7%	8.91µM*	14.9%
O=C(O)/C=C/c1ccc([N+](=O)[O-])o1	1.5%	-12.6%	-0.8%[57.1 µM]	5.1%	-24.1%	10µM*
NC(=O)NN=Cc1ccc([N+](=O)[O-])o1	/	/	/	/	-24.4%[57.4 µM]	/
Cc1cc(C)n(C2CCN(c3nccc(-c4ccccn4)n3)C2)n1 (centres undefined)	/	/	/	/	130.1%	/
O=C(c1ccco1)N1CCN(C(=O)c2sccc2-c2ccccc2)CC1	-3.6%	0.2%	5.0%[57.1 µM]	-2.4%	-11.3%	15.8µM*
O=C(NC1CCN(c2cc(-c3cccs3)[nH]n2)C1)c1cccc(Br)c1 (centres undefined)	/	/	/	/	40.7%	/
N#Cc1ccccc1COC(=O)c1cc2ccccc2[nH]1	/	/	/	/	-42.5%	/
CCN1C(=O)[C@@H]2[C@@H](c3ccc(SC4CCCCC4)cc3)N3CCCC[C@@]3(C(=O)OC)[C@@H]2C1=O	-10.5%	/	6.7%[57.1 µM]	-10.0%	39.8µM*	-21.2%[57.1 µM]
O=C(Nc1ccccc1)c1c2c(nc3ccccc13)CCCC2	-4.1%	13.5%	3.7%	0.0%	10.7%	25.8%
O=C(NNC(=S)NC(=O)c1ccc(F)cc1)c1ccc(Cl)cc1	/	/	/	/	17.8µM*	/
COc1ccc(NC(=O)c2cnn(-c3ccc(F)cc3F)c2C2CCN(C(=O)OC(C)(C)C)CC2)cc1Cl	-3.7%	-10.5%	2.9%	1.4%	-24.6%	27.0%
COCC(=O)N[C@@H]1CN(Cc2sccc2C)CC[C@@H]1c1n[nH]c(C)n1	/	/	/	/	70.4%	/
O=C(NC1CCCCC1)C(c1cccnc1)N(C(=O)CCl)c1ccc(F)cc1 (centres undefined)	-1.2%	1.1%	13.1%	-13.7%	?	14.1µM*
SMILES	mIDH1 inhibitor	Apoferritin bind	TrxR1 substrate	GRP78 ERSR act	ALOX12 inh	TrxR1 inh
CN(C)c1ccc(CN2CCC3(C2)C(=NC2CCCC2)NC(=O)N3c2cccnc2)cc1 (centres undefined)	/	/	/	/	0.7%[6.33 µM]	/
S=C(NCc1ccccc1)C12CC3CCC(CC(C3)C1)C2	/	/	/	/	8.3%	/
Cc1nn(-c2ccc(N3CCCC3)nn2)c(C)c1CCC(=O)NCc1ccc(F)cc1	-7.0%	-8.7%	0.7%[57.1 µM]	0.6%	-1.9%	7.7%[57.1 µM]
CSC1CCCCC1(O)CSc1nc2c(cc1C#N)CCCC2 (centres undefined)	-0.5%	0.1%	4.9%	-5.3%	7.08µM*	-1.4%
Nc1ccc(O)cc1C(=O)OCC(=O)c1ccc(C2CCCCC2)cc1	4.4%	?	6.1%	-5.3%	11.2µM*	1.8%
Cc1ccc(C(=O)c2c3ccc([N+](=O)[O-])cc3[n+]([O-])n2CCCN)cc1	15.7%	/	2.3%	-2.2%	?	56.2µM*
N#Cc1c(-c2cccs2)nc(SCC(=O)c2cccs2)[nH]c1=O	5.3%	-18.9%	-9.0%	-2.6%	10µM*	5.6%[57.1 µM]
Cc1ccc(N2NC3(CCCCCC3)NC2=S)cc1	/	/	/	/	1µM*	/
O=C(NC1CCCCC1)C(c1cccc2ccccc12)n1c(=O)c(-c2ccco2)nc2ccccc21 (centres undefined)	/	/	/	/	17.8µM*	/
CCN(CC)Cc1c(NC(=O)c2ccccc2)sc(C)c1C	-10.3%	-10.5%	3.3%	-0.3%	-16.9%	7.08µM*
CCCCCCSC1=C(C#N)C(=O)NC2(CCCCC2)S1	0.7%	?	5.3%[57.1 µM]	?	44.7µM*	?
Cc1ccccc1C(=O)NNC(=O)/C=C\C(=O)O	10.8%	-6.1%	-0.2%	6.5%	-8.8%	7.08µM*
COc1ccc(NC(=O)c2cn3ccnc(-c4ccc(F)cc4)c3n2)cc1OC	/	/	/	/	44.7%	/
CN(C)c1ccnc(-c2ccccc2C(F)(F)F)n1	/	-9.6%	/	-0.8%	50.1µM*	/
C=CCNC(=O)c1ccc(-c2cccc([N+](=O)[O-])c2)o1	9.2%	-7.7%	-10.7%[57.1 µM]	5.6%	-1.4%	-1.1%[57.1 µM]
N#Cc1ccc(C(=O)Nc2ccc([C@H]3OCC(=O)N(Cc4ccc(F)cc4)[C@@H]3CO)cc2)cc1	/	/	/	/	-14.6%	/
O=C(NCc1ccc2sccc2c1)C1CC(=O)N(C2CC2)C1 (centres undefined)	/	/	/	/	76.6%	/
COc1ccc(CNC(=O)c2sc3nc4n(c(=O)c3c2C)CCCCC4)cc1	-8.1%	216.4%	22.7%	-0.1%	-18.0%	7.08µM*
CCOC(=O)COc1ccc2c(=O)c(-c3ccc(OC)c(OC)c3)c(C(=O)OCC)oc2c1	11.5%	-12.7%	-5.4%	?	0.3%	6.3%
N#CC(C#N)=Cc1cn(-c2ncc(C(F)(F)F)cc2Cl)c2ccccc12	8.9%	-3.3%	-15.0%[57.1 µM]	-4.7%	0.0%	15.8µM*
Cc1ccc(-c2nc(CC(=O)NCc3ccccc3F)cs2)o1	/	/	/	/	11.2µM*	/
CC(C)[C@H](NC(=O)OC(C)(C)C)[C@@H](O)CC(=O)OC(C)(C)C	/	6.6%[15.3 µM]	/	-2.7%	/	/
Cc1coc2c1C(=O)C(=O)c1c-2ccc2c(C)cccc12	-0.9%	-10.5%	-1.7%	-2.7%	?	?
COc1cc(C2c3c(-c4ccccc4)n[nH]c3C(=O)N2c2ccc(C(=O)O)cc2)ccc1O (centres undefined)	7.2%	-3.5%	9.8%	-4.6%	/	?
Cc1nc(NCc2cc(C3CC3)on2)cc(C2CC(O)C2)n1 (centres undefined)	/	/	/	/	59.9%	/
